Measurements from PubChem BioAssay (NCI).
The panel holds about 83,000 compounds, 20% with a hit somewhere; the sample as a whole holds those more often.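 The endpoint reported here, percent growth, reads 100 for growth as untreated, 0 for no net growth and -100 for all cells dead.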 Values without a mark were called inactive. Activity calls are given as the source filed them. The calls were made as follows: active = growth percent below 10; inactive = the rest.

Columns and labels:
Assay in all cases: NCI-60 one-dose screen, 48 h (100 = growth as untreated, 0 = no growth, -100 = all killed)
Details in all cases: 10 µM unless noted
[1] = system: HCT-15 colon
[2] = system: HT29 colon
[3] = system: SNB-75 CNS
[4] = system: SNB-19 CNS
[5] = system: U251 CNS
[6] = system: PC-3 prostate
[7] = system: SK-MEL-5 melanoma
[8] = system: LOX IMVI melanoma
[9] = system: SK-MEL-28 melanoma

SMILES	growth [1]	growth [2]	growth [3]	growth [4]	growth [5]	growth [6]	growth [7]	growth [8]	growth [9]
Cn1c(=O)c2c(ncn2CCC(=O)Nc2ccc(F)cc2)n(C)c1=O	106%	94%	91.5%	102%	98.4%	80.9%	111%	97.9%	114%
Cc1cc(C)c(NC(=O)c2sc3nc4c(cc3c2N)CCCC4)c(C)c1	32.1%	13.9%	18.5%	43.4%	27.7%	54%	50.1%	37.6%	
COc1ccc(C2(Cl)c3ccccc3N(c3ccccc3)c3ccccc32)cc1	8.52% (active)	3.7% (active)	3.72% (active)	6.63% (active)	-87.5% (active)	-24.4% (active)	-87.3% (active)	-84.3% (active)	-74.7% (active)
COc1cc(/C=N/Nc2ncnc3c2c(C)nn3-c2ccc(F)cc2)ccc1O	81.1%	92.3%	82.5%	93.3%	94.4%	73%	56.6%	81%	107%
COc1cccc(-c2nn(-c3ccccc3)cc2-c2ccnc(NCCCO)c2)c1	26.3%	7.65% (active)	23.4%	36.3%	21%	46.4%	29.8%	33.6%	
O=S(=O)(NCCCNc1cc(-c2cn(-c3ccccc3)nc2-c2cccc(O)c2)ccn1)c1ccc(F)cc1	6.54% (active)	0.761% (active)	46.3%	57.4%	31.3%	23%	31.4%	18.9%	
Nc1ccc(Cl)cn1	98.6%	96.9%	80.2%	107%	94.3%	90%	103%	92.7%	110%
COc1cnc2c(c1)C(=O)c1c-2n(CCCNCCN2CCOCC2)c(=O)c2cc([N+](=O)[O-])ccc12	0.784% (active)	1.17% (active)	-4.98% (active)	15.2%	-56.5% (active)	15.7%	-87.8% (active)	-66.2% (active)	47.5%
Clc1ccc2c(NCCNc3nc(-c4ccccc4)cc(-c4ccccc4)n3)ccnc2c1	-74.2% (active)	-54.3% (active)	-72.2% (active)	-51.7% (active)	-90.6% (active)	-88.5% (active)	-93.4% (active)	-76.7% (active)	-90.7% (active)
COC(c1ccccc1)(c1ccccc1)c1ccccc1	104%	100%	87.7%	96%	107%	102%	103%	99.2%	109%
CC[C@]12C=CCN3CC[C@@]4(c5cc([C@H]6CCC(=O)N6)c(OC)cc5N(C)[C@H]4[C@@](O)(C(=O)OC)[C@@H]1OC(C)=O)[C@@H]32	104% [2.5 µM]	103% [2.5 µM]	81.6% [2.5 µM]	105% [2.5 µM]	98.3% [2.5 µM]	95.5% [2.5 µM]	99.8% [2.5 µM]	108% [2.5 µM]	
CCCCC[C@H]1C/C=C2/C(=O)C(Cl)=C[C@@H]2C/C=C\CCCC(=O)O1	-61.9% (active)	-22.6% (active)	5.2% (active)	-73.4% (active)	-91.7% (active)	-46.6% (active)	-77.5% (active)	-85.2% (active)	-64.7% (active)
Cc1cc(N2CCCCC2)nc(N(CCCNc2ccnc3cc(Cl)ccc23)Cc2ccco2)n1	11.3%	2.02% (active)	54.3%	27.4%	24.7%	2.61% (active)	-91.8% (active)	-34.7% (active)	-23.5% (active)
Cc1cccc(C)c1NC(=O)CSC(=S)N1CCN(CCOCCO)CC1	105%	93.6%	96.7%	99%	104%	99.7%	110%	96%	105%
COc1ccc2c(c1)c(-c1nc(-c3cn(C)c4ncccc34)cs1)cn2CCCN1CCCCC1	-69.9% (active)	-16.5% (active)	77.5%	55.2%	-18.4% (active)	51.1%	28.6%	28.3%	-77.5% (active)
